# Test results: PubChem BioAssay AID1345082 (National Center for Advancing Translational Sciences (NCATS), 2018)
# Hit rate of the full screen: of about 94,000 compounds, about 4,000 (4.3%) were called active. Roughly 29% stayed inconclusive and do not appear here. The sample holds actives, similar compounds and a random draw of the others, so the mix is not that of the screen. Unmarked numbers belong to inactive results. Calls come from the whole dose curve; as a rule, active = well fitted inhibition curve with a large enough effect; inconclusive = small, poorly fitted or top-dose-only effect; inactive = no such curve, though single readings can be large or run the other way.
# Assay: Cytotoxic Profiling in NIH 3T3 Cell Line of Diverse Libraries Using Quantitative High-Throughput Screening; note: nearly all actives have a fitted effect of over 55% in size
# Details: NIH 3T3 viability, CellTiter-Glo ATP luminescence, 48-72 h; series mostly up to 96.7 µM; activity change, negative = cytotoxicity: at the top concentration
# Outline: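 Mouse fibroblast NIH 3T3 cells, 400 per well, received compound via pintool and were incubated for 48 or 72 hr prior to CellTiter-Glo ATP luminescence measurement.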
# % is set by controls: 0 for no effect and ±100 for the full control effect; potency is the fitted concentration of half-maximal effect.
SMILES,Potency,"activity change, negative = cytotoxicity",outcome
COc1ccccc1-c1cnc(NC(=O)c2ccc(Cl)cc2)c2c1CCO2,79.4 µM (active),,
Cc1ccc(NC(=O)NC[C@H]2O[C@@H](CC(=O)N3CCN(c4ccccc4)CC3)[C@H](O)[C@@H]2O)cc1,,-18%,
COc1ccc(CC(=O)N2CCC[C@H]2c2nc(-c3ccccc3)no2)cc1,,-21.5%,
COc1cc2c(cc1OC)C(CNC(=O)c1ccc(Cl)cc1)N(C(=O)Nc1ccccc1)CC2 (centres undefined),,-27%,
CCC(CC)C(=O)N[C@H]1C[C@@H](Cc2cc(COc3ccccc3)on2)C1(C)C,70.8 µM (active),,
O=C(NCc1ccccc1)c1ccc2nc(-c3ccnc(Cl)c3)oc2c1,,-10.4% [at 138 µM],
O=C(Nc1cccc(Cl)c1)[C@@H]1C[C@H](c2ccc(F)cc2)N([S+](=O)([O-])C2CC2)C1,79.4 µM (active),,
CCc1noc(-c2ccn3c(CNC(=O)c4ccco4)nnc3c2)n1,,-2.86%,
CC1(CNc2ccccc2)COc2ccc(C(=O)NCc3cccc(F)c3)cc2N1 (centres undefined),39.8 µM (active),,
CN(C)CCNC(=O)C[C@@H]1c2nc(NC(=O)c3ccc(C(C)(C)C)cc3)sc2C[C@@H]2[C@](C)(CO)[C@H](O)CC[C@]21C,25.1 µM (active),,
COc1ccccc1-c1ccc(C(=O)N2CCC(C(=O)NC3CC3)CC2)cc1,,-28.9%,
COCC(=O)N[C@H]1CO[C@H]2[C@@H]1OC[C@@H]2Nc1nccc(C(C)(C)C)n1,,-7.3% [at 174 µM],
CC(C)NC(=O)C1CCC(=O)N1C1CCN(C(=O)C2CCCCC2)CC1 (centres undefined),,1.11%,
Cc1ccccc1CNC[C@H]1O[C@@H]2C[C@@H](CC(=O)NC(C)C)O[C@@H]2[C@@H]1O,,0.345% [at 174 µM],
CCc1cc(N2CCN(CC3(O)CCCNC3)CC2)ncn1 (centres undefined),,,inactive
O=C(NC[C@H]1O[C@H](Cc2cc(-c3ccccc3)on2)CC[C@@H]1O)C1CCC1,,-24.2% [at 174 µM],
COc1ccc(F)cc1S(=O)(=O)N1[C@@H]2CC[C@H]1CC(NC(=O)c1ccc(F)cc1)C2 (some centres undefined),,-23.8%,
Cc1noc([C@H]2CCN(Cc3ccccc3F)C[C@H]2NC(=O)C2CC2)n1,,-6.62%,
CCN1CCN(C(=O)C2CCCCN2Cc2ccc(-c3cc(F)ccc3OC)cc2)CC1 (centres undefined),35.5 µM (active),,
Cc1cnc(CCNC(=O)c2ccco2)n1C1CCC1,,-12.6%,
CCc1ccc(C(=O)NC2CCN(c3cnn(CC)c(=O)c3)CC2)cc1,,-15.7%,
CC(=O)N1CCN(C(=O)c2cc(-c3cccc(F)c3)nc3c2cnn3C)CC1,,-25.5%,
Cc1nc(N2CCC(NC(=O)c3ccc4c(c3)OCO4)CC2)cc(C(F)(F)F)n1,,-41.1%,
Cc1cccc(-c2cc(C3CCN(S(=O)(=O)c4ccc(C#N)cc4)CC3)[nH]n2)c1,14.1 µM (active),,
O=C(c1ccc(F)cc1)N1CCC[C@H]1c1nc(-c2ccccc2Cl)no1,,-13.6%,

SMILES,Potency,"activity change, negative = cytotoxicity",outcome
OC[C@@H]1O[C@H](CNC2CCOCC2)[C@H](N2CCc3ccccc3C2)[C@@H]1O,,-17.5%,
O=C(c1c[nH]c2ccccc12)N1CCC2(COc3ccncc3S(=O)(=O)N2)C1 (centres undefined),,-4.03%,
CSCCNC(=O)c1cc(-c2ccc(Cl)nc2)nc2c1cnn2C,,-28.8%,
O=C(NC[C@H]1COCc2nc3cc(C(F)(F)F)ccc3n21)c1cnccn1,,-12.6% [at 138 µM],
Cc1ccc(-c2cc3c(=O)n(CCNC(=O)Cc4c[nH]c5ccccc45)ccn3n2)cc1C,,-17.1%,
COCCOCc1nc(C2CCN(C(=O)c3ccncc3)CC2)no1,,-9.28%,
Cc1ccc(-n2nc3n(c2=O)CCN(C(=O)C(C)(C)C)C3)cc1,50.1 µM (active),,
COCCNc1ncnc2c1CN(C1CCCNCC1)C(=O)CN2C (centres undefined),,-32%,
Cn1cc(CN2CC[C@H](c3nnc(-c4cccnc4)o3)C2)c2ccccc21,,-9.9% [at 138 µM],
CCC1CN(Cc2cn(-c3ccccc3)nc2-c2ccc(OC)cc2F)CCO1 (centres undefined),,-4.55%,
COc1ccc(C(=O)N2CCC(C(=O)N3CCC(N4CCOCC4=O)CC3)CC2)cc1,,-10.2%,
O=C1CCN(C(=O)Cc2cccc(F)c2)CCCC(c2nc(-c3cccnc3)no2)CCN1 (centres undefined),,-20%,
Cc1cccc(OCCc2noc(C3CCCN3C(=O)c3ccnn3C)n2)c1 (centres undefined),,-15.3%,
O=C(Cc1cccnc1)N1CCCC(c2nc(CCOCC3CCCC3)no2)C1 (centres undefined),,,inactive
Cc1ccc(C(=O)N2CCC(c3n[nH]c(=O)n3Cc3ccc(F)cc3)CC2)cc1,,-16.8%,
Cc1noc([C@@H]2CN(S(=O)(=O)c3cccs3)C[C@H]2C(N)=O)n1,,-16.9%,
Cc1cc(C)n(CCCN(C)C(=O)C2C3C(=O)N(CCC(C)C)C[C@@]34C=C[C@@H]2O4)n1 (some centres undefined),,-23.8%,
COc1cccc(CN2C(=O)OC3(CCN(C(=O)c4scnc4C)CC3)C2(C)c2cccnc2)c1 (centres undefined),31.6 µM (active),,
O=C(NCc1ccc(F)cc1F)c1nnn2c1COC(c1ccc(Br)cc1)C2 (centres undefined),,-20.1%,
N[C@@H](Cc1cnc[nH]1)C(=O)N1CCC(c2cc(N3CCCC3)ncn2)CC1,,-4.08%,
CCn1cc(S(=O)(=O)N2CC[C@@H]3C(=O)NCCCCCCN(Cc4ccncc4)[C@@H]3C2)cn1,,-21.9%,
Cc1ccc(-n2cccn2)c(CN2CCC(CNS(C)(=O)=O)C2)c1 (centres undefined),,-9.15%,
O=C(CCn1cncn1)N1CCc2[nH]nc(-c3cccc4ccccc34)c2C1,,-1.41%,
CN(C)C[C@@H]1CN(c2ncccn2)C[C@H]1NC(=O)Cc1ccccc1Cl,,-7.01%,
